Experimental data taken from PubChem BioAssay AID1159580 (chemical genetic matrix, 2015).
In all, about 5,500 compounds went through this assay and about 2,000 (36%) were called active. About 18% were inconclusive and are not listed. Rule as the data show it: active = normalized growth mostly below about 0.91 (no sharp cut-off); inconclusive = no clear call, values can overlap the other calls; inactive = mostly above about 0.92. Some of the results follow.

Assay: chemical genetic growth profiling, strain panel (AID 1159580);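 also: tested at 20 µM; growth read once vehicle control cultures reached saturation at 30 °C; 1 = growth at the plate median or of vehicle wells; lower values mean less growth of the strain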
Settings: growth OD

Measured: normalized growth

c1ccc2c(c1)-c1cccc3cccc-2c13
inactive: S. cerevisiae deletion strains, locus YDL101C, strain DUN1, stronger effect = lower value 0.929 | S. cerevisiae deletion strains, locus YDR150W, strain NUM1, stronger effect = lower value 0.911 | S. cerevisiae deletion strains, locus YJL187C, strain SWE1, stronger effect = lower value 0.939 | S. cerevisiae deletion strains, locus YJR043C, strain POL32, stronger effect = lower value 0.929 | S. cerevisiae deletion strains, locus YMR219W, strain ESC1, stronger effect = lower value 0.949 | S. cerevisiae deletion strains, locus YMR263W, strain SAP30, stronger effect = lower value 0.916 | S. cerevisiae deletion strains, locus YOL006C, strain TOP1, stronger effect = lower value 0.764
active: S. cerevisiae deletion strains, locus YAL013W, strain DEP1, stronger effect = lower value 0.897 | S. cerevisiae deletion strains, locus YBR229C, strain ROT2, stronger effect = lower value 0.873 | S. cerevisiae deletion strains, locus YCL061C, strain MRC1, stronger effect = lower value 0.876 | S. cerevisiae deletion strains, locus YDL134C, strain PPH21, stronger effect = lower value 0.873 | S. cerevisiae deletion strains, locus YEL061C, strain CIN8, stronger effect = lower value 0.787 | S. cerevisiae deletion strains, locus YGR078C, strain PAC10, stronger effect = lower value 0.855 | S. cerevisiae deletion strains, locus YHR030C, strain SLT2, stronger effect = lower value 0.34 | S. cerevisiae deletion strains, locus YHR087W, strain rtc3, stronger effect = lower value 0.826 | S. cerevisiae deletion strains, locus YJR075W, strain HOC1, stronger effect = lower value 0.771 | S. cerevisiae deletion strains, locus YKL190W, strain CNB1, stronger effect = lower value 0.767 | S. cerevisiae deletion strains, locus YLR039C, strain RIC1, stronger effect = lower value 0.363 | S. cerevisiae deletion strains, locus YLR058C, strain SHM2 (second series), stronger effect = lower value 0.923 | S. cerevisiae deletion strains, locus YLR085C, strain ARP6, stronger effect = lower value 0.318 | S. cerevisiae deletion strains, locus YLR262C, strain YPT6, stronger effect = lower value 0.313 | S. cerevisiae deletion strains, locus YML094W, strain GIM5, stronger effect = lower value 0.757 | S. cerevisiae deletion strains, locus YMR307W, strain GAS1, stronger effect = lower value 0.428 | S. cerevisiae deletion strains, locus YNL153C, strain GIM3, stronger effect = lower value 0.906 | S. cerevisiae deletion strains, locus YNL298W, strain CLA4 (second series), stronger effect = lower value 0.694 | S. cerevisiae deletion strains, locus YNL322C, strain KRE1, stronger effect = lower value 0.932 | S. cerevisiae deletion strains, locus YNR030W, strain Alg12, stronger effect = lower value 0.721 | S. cerevisiae deletion strains, locus YPL055C, strain LGE1, stronger effect = lower value 0.666 | S. cerevisiae deletion strains, locus YPL241C, strain CIN2, stronger effect = lower value 0.648 | S. cerevisiae deletion strains, locus YPR135W, strain CTF4, stronger effect = lower value 0.483 | S. cerevisiae strains, strain wild type, stronger effect = lower value 0.863
